Results as given in the supplement of paper PMC10849652.
The full data set covers some 8,800 targets. This sample favours those with a hit. About 0.5% of all pairs of compound and target were hits.

How the values were obtained:
Experiment in all cases: log2 fold change, soluble protein after heating vs DMSO (PISA); higher = thermal stabilisation; K562 lysate, 10 uM; active = over 0.2 and 3.5 SD of the protein, either way, in both replicates (recomputed)
[1] = compound: C1=CC=C(C=C1)[C@H](COC2=CC3=C(C=C2)NC(=O)N3)NC(=O)C4=CC=CN(C4=O)CC5=CC(=C(C=C5)F)F
How it was run: (§1)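 Quantification was by TMTpro 16plex LC-MS/MS with equalised channel sums, applied to the supernatant after 21,000xg for 90 min. Samples were crude K562 extract at 1 mg/mL protein in PBS pH 7.4 with 1 mM MgCl2, treated with 10 μM compound for 30 min, heated for 3 min across 48°C-58°C, pooled and brought to 0.5% NP-40 at 4°C. Values are log-two fold changes in thermal stability relative to solvent controls, from duplicates.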

[2] = compound: CC1=C(SC2=C1C(=N[C@H](C3=NN=C(N32)C)CC(=O)N)C4=CC=C(C=C4)Cl)C
How it was run: as §1

[3] = compound: CC1=C2C(=CC=C1)N=C(N(C2=O)C3=CC=CC=C3C)CN4C=NC5=C(N=CN=C54)N
How it was run: as §1

[4] = compound: Cc1sc2c(c1C)C(c1ccc(Cl)cc1)=N[C@@H](CC(=O)OC(C)(C)C)c1nnc(C)n1-2
How it was run: as §1

[5] = compound: c1ccc([C@@H]2C[C@H]2NC2CCNCC2)cc1
How it was run: as §1

Measured: log2 fold change

STK39 (UniProt Q9UEW8)
inactive: [1] 0.011 | [2] -0.056 | [3] 0.049 | [4] 0 | [5] 0.078

STK11IP (UniProt Q8N1F8)
inactive: [1] 0.002 | [2] 0.072 | [3] 0.019 | [4] 0.019 | [5] 0.015

SLC26A6 (UniProt Q9BXS9)
inactive: [1] -0.053 | [2] 0.067 | [3] 0.011 | [4] -0.556 | [5] -0.096

SLC20A1 (UniProt Q8WUM9)
Sequence of UniProt Q8WUM9 (Q8WUM9 whole entry, looked up): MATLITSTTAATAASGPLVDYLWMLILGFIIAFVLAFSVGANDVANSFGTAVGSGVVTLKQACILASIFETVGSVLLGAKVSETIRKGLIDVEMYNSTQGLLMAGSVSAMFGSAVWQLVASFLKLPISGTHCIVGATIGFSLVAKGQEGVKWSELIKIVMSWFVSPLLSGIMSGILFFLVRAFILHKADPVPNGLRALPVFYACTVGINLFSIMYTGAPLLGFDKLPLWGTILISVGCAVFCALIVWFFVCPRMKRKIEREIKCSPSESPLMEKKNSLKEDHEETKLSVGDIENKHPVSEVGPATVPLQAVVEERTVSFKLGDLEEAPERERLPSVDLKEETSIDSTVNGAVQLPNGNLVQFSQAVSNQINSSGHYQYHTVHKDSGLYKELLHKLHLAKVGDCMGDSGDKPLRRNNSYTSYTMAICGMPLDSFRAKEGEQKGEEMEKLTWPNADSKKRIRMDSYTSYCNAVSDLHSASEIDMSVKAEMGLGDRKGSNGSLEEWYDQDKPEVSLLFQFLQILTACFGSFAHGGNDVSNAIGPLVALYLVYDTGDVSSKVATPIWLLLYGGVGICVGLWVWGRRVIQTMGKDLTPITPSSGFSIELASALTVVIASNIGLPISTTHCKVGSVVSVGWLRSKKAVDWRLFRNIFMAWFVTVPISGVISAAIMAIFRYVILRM
inactive: [1] 0.071 | [2] -0.048 | [3] 0.007 | [4] -0.046 | [5] 0.024

TAPT1 (UniProt Q6NXT6)
inactive: [1] -0.004 | [2] -0.023 | [3] 0.092 | [4] -0.07 | [5] -0.128

SPC25 (UniProt Q9HBM1)
Sequence of UniProt Q9HBM1 (Q9HBM1 whole entry, looked up): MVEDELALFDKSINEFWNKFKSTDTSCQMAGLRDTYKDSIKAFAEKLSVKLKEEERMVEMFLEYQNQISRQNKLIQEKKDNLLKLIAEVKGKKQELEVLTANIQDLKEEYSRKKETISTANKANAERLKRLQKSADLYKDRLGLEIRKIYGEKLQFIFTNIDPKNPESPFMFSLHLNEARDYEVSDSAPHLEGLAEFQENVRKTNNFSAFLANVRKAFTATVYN
inactive: [1] 0.055 | [2] 0.044 | [3] 0.029 | [4] 0.022 | [5] 0.039

SMN1 (UniProt Q16637)
Sequence of UniProt Q16637 (Q16637 whole entry, looked up): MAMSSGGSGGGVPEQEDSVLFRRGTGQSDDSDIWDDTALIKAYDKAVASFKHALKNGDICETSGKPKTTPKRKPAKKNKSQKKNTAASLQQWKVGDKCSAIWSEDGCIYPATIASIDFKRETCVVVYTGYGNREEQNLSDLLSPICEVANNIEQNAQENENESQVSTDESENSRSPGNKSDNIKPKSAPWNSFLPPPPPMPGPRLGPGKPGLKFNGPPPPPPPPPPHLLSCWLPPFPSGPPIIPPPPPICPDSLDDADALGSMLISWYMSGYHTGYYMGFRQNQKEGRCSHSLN
inactive: [1] 0.083 | [2] -0.054 | [3] 0.054 | [4] -0.012 | [5] 0.024

SKA3 (UniProt Q8IX90)
inactive: [1] -0.008 | [2] -0.002 | [3] -0.009 | [4] -0.016 | [5] -0.02

SH3BP2 isoform 4 (UniProt P78314)
inactive: [1] -0.05 | [2] 0.211 | [3] -0.124 | [4] 0.035 | [5] -0.021

STUB1 (UniProt Q9UNE7)
Sequence of UniProt Q9UNE7 (Q9UNE7 whole entry, looked up): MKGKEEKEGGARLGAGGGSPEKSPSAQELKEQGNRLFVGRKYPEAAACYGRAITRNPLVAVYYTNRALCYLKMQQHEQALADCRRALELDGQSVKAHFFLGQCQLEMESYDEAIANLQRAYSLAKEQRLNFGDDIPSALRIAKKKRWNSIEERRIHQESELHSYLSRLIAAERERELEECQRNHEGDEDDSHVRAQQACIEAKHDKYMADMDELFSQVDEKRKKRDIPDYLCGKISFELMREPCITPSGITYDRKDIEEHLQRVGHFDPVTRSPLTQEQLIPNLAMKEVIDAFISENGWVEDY
inactive: [1] -0.04 | [2] 0.036 | [3] -0.006 | [4] 0.035 | [5] 0.02

SPR (UniProt P35270)
inactive: [1] 0.113 | [2] -0.031 | [3] -0.027 | [4] -0.034 | [5] -0.067

SLC25A25 isoform 3 (UniProt Q6KCM7)
inactive: [1] 0.064 | [2] -0.027 | [3] 0.013 | [4] 0.034 | [5] 0.023

SRRT (UniProt Q9BXP5)
inactive: [1] -0.003 | [2] 0.02 | [3] -0.002 | [4] 0.021 | [5] 0.068

SQLE (UniProt Q14534)
inactive: [1] 0.044 | [2] 0.054 | [3] -0.099 | [4] 0.012 | [5] 0.031

STK24 (UniProt B4DR80)
inactive: [1] -0.025 | [2] 0.003 | [3] -0.041 | [4] -0.019 | [5] -0.055

TAF9 (UniProt Q16594)
inactive: [1] 0.04 | [2] -0.004 | [3] 0.05 | [4] 0.019 | [5] 0.021

SFR1 isoform 2 (UniProt Q86XK3)
Sequence of UniProt Q86XK3 (Q86XK3 whole entry, looked up): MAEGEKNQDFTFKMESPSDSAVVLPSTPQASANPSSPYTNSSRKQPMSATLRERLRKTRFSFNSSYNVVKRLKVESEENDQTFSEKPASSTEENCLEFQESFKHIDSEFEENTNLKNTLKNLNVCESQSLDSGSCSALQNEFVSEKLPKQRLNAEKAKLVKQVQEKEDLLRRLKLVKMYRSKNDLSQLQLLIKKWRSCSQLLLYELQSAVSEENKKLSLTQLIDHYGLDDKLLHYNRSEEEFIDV
inactive: [1] -0.035 | [2] -0.005 | [3] -0.01 | [4] 0 | [5] 0.072

SLC25A32 (UniProt Q9H2D1)
inactive: [1] 0.032 | [2] 0.014 | [3] 0.016 | [4] -0.053 | [5] -0.06

SLC25A44 (UniProt Q96H78)
inactive: [1] 0.042 | [2] -0.044 | [3] -0.014 | [4] -0.004 | [5] -0.17

SMAD9 (UniProt O15198)
Sequence of UniProt O15198 (O15198 whole entry, looked up): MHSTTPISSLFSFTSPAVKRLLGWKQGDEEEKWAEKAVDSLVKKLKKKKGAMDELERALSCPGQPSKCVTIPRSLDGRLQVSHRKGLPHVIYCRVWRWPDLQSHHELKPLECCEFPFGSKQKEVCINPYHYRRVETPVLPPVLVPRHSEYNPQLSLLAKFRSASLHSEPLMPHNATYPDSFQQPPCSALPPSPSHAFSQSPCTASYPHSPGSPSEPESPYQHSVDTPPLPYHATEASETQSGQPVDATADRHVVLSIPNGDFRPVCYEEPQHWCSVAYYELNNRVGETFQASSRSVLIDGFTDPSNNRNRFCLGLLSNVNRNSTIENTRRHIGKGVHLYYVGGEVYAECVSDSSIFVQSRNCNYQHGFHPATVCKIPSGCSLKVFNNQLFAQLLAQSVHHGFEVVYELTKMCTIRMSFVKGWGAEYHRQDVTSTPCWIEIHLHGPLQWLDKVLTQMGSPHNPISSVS
inactive: [1] 0.102 | [2] -0.074 | [3] 0.058 | [4] -0.099 | [5] 0.042

STK3 isoform 2 (UniProt Q13188)
inactive: [1] -0.031 | [2] -0.042 | [3] -0.108 | [4] 0.01 | [5] -0.073

TARBP2 (UniProt Q15633)
Sequence of UniProt Q15633 (Q15633 whole entry, looked up): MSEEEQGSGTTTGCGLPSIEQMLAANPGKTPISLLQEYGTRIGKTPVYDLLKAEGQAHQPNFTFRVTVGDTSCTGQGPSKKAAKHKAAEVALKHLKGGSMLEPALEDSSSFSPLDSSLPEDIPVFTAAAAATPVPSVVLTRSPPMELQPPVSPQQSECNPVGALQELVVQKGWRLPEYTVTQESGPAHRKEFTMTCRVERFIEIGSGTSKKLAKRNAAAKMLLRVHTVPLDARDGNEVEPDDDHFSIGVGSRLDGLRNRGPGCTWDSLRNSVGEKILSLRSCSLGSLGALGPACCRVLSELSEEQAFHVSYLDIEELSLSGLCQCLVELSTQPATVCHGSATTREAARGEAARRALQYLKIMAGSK
inactive: [1] 0.001 | [2] -0.003 | [3] -0.003 | [4] -0.019 | [5] 0.051

SYF2 (UniProt O95926)
inactive: [1] 0.021 | [2] -0.102 | [3] 0.001 | [4] 0.015 | [5] -0.024

SMARCA4 (UniProt P51532)
inactive: [1] -0.034 | [2] 0.016 | [3] 0.003 | [4] 0.014 | [5] 0.055

SHCBP1 (UniProt Q8NEM2)
inactive: [1] 0.056 | [2] 0.012 | [3] -0.032 | [4] -0.022 | [5] -0.039

SMIM12 (UniProt Q96EX1)
inactive: [1] -0.026 | [2] -0.006 | [3] 0.004 | [4] 0.105 | [5] 0.153

SLC38A10 (UniProt Q9HBR0)
inactive: [1] 0.007 | [2] 0.007 | [3] 0.036 | [4] -0.053 | [5] -0.04

SKA2 (UniProt Q8WVK7)
Sequence of UniProt Q8WVK7 (Q8WVK7 whole entry, looked up): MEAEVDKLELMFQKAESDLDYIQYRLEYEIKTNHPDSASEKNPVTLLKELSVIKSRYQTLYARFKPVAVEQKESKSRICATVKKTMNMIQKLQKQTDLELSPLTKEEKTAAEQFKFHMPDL
inactive: [1] -0.013 | [2] -0.038 | [3] 0.031 | [4] -0.004 | [5] 0.033

SRPK1 (UniProt Q96SB4)
inactive: [1] -0.002 | [2] -0.023 | [3] 0.004 | [4] -0.015 | [5] -0.025

SKA1 (UniProt Q96BD8)
inactive: [1] -0.03 | [2] 0.005 | [3] 0.025 | [4] -0.018 | [5] 0.018

SYPL1 (UniProt Q16563)
inactive: [1] -0.075 | [2] 0.003 | [3] -0.01 | [4] -0.041 | [5] -0.123

TARBP1 (UniProt Q13395)
inactive: [1] -0.108 | [2] -0.025 | [3] 0.112 | [4] 0.016 | [5] 0.053

TARDBP (UniProt Q13148)
inactive: [1] -0.094 | [2] -0.012 | [3] 0.067 | [4] -0.145 | [5] -0.041

TAF1B (UniProt Q53T94)
Sequence of UniProt Q53T94 (Q53T94 whole entry, looked up): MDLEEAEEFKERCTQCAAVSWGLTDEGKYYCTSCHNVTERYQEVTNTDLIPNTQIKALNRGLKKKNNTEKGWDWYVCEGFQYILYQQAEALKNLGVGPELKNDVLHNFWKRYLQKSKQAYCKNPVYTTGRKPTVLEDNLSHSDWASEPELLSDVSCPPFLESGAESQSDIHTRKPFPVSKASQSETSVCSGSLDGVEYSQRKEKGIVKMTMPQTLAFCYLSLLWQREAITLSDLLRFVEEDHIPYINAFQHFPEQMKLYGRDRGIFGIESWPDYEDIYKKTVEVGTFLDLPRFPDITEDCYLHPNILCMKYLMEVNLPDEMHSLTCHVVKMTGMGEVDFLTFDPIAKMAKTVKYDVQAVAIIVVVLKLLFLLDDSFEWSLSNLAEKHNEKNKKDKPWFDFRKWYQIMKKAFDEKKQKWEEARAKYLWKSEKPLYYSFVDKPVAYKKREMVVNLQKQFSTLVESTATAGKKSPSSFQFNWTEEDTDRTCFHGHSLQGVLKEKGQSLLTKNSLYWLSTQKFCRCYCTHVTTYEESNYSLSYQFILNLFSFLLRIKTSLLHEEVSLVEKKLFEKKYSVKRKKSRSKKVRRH
inactive: [1] -0.073 | [2] 0.071 | [3] 0.499 | [4] -0.13 | [5] -0.008

SVIP (UniProt Q8NHG7)
inactive: [1] 0.02 | [2] -0.048 | [3] -0.052 | [4] -0.069 | [5] -0.028

SLU7 (UniProt O95391)
Sequence of UniProt O95391 (O95391 whole entry, looked up): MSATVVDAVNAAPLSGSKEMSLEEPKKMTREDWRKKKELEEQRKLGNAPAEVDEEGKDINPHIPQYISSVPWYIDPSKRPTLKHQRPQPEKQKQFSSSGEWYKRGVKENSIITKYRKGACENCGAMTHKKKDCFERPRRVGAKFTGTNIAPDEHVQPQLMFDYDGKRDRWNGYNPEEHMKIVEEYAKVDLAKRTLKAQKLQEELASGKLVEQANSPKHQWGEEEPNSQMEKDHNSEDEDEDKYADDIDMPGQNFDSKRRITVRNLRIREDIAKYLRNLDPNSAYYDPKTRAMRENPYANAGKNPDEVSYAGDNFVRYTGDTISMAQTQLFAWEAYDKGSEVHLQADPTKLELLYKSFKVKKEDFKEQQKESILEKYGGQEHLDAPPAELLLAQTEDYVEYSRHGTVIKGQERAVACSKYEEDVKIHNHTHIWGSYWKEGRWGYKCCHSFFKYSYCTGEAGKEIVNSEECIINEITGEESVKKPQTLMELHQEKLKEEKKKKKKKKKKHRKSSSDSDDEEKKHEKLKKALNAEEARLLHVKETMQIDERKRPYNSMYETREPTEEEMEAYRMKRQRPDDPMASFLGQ
inactive: [1] -0.015 | [2] 0.041 | [3] 0.045 | [4] -0.028 | [5] -0.16

SSU72 (UniProt Q9NP77)
Sequence of UniProt Q9NP77 (Q9NP77 whole entry, looked up): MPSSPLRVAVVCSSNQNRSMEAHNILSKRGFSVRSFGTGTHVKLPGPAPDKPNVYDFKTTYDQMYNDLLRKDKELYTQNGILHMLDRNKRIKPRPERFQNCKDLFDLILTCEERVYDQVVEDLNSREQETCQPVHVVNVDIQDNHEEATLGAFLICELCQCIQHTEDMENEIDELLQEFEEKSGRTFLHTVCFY
inactive: [1] 0.014 | [2] 0.017 | [3] 0.078 | [4] 0.004 | [5] -0.17

SOX5 (UniProt P35711)
inactive: [1] -0.092 | [2] -0.052 | [3] 0.076 | [4] -0.005 | [5] 0

SRSF9 (UniProt Q13242)
inactive: [1] 0.015 | [2] 0.024 | [3] -0.076 | [4] 0.06 | [5] -0.014

SSBP3 (UniProt Q9BWW4)
inactive: [1] -0.113 | [2] -0.031 | [3] 0.062 | [4] -0.06 | [5] -0.005

SULT1A1 (UniProt P50225)
inactive: [1] -0.022 | [2] -0.02 | [3] 0 | [4] 0.051 | [5] 0.088

SMC2 (UniProt O95347)
inactive: [1] -0.007 | [2] 0.018 | [3] 0.016 | [4] 0.003 | [5] 0.069

SMAP2 (UniProt Q8WU79)
Sequence of UniProt Q8WU79 (Q8WU79 whole entry, looked up): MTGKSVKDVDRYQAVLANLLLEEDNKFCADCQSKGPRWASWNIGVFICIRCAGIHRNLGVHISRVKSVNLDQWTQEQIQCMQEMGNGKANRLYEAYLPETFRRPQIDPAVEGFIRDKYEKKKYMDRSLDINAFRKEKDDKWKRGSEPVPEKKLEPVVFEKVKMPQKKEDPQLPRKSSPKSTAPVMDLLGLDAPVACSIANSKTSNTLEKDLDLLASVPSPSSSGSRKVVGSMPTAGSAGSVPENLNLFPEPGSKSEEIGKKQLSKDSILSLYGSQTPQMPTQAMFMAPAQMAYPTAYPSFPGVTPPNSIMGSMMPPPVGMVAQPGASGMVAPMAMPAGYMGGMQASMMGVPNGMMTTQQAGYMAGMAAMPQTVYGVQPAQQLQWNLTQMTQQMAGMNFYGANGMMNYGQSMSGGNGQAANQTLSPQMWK
inactive: [1] 0.02 | [2] -0.002 | [3] 0.029 | [4] 0.049 | [5] 0.02

SH3GL1 (UniProt Q99961)
inactive: [1] 0.007 | [2] 0.016 | [3] 0.007 | [4] 0.012 | [5] 0.003

STK25 (UniProt O00506)
inactive: [1] -0.05 | [2] 0.035 | [3] -0.062 | [4] 0.053 | [5] -0.048

SLC27A4 (UniProt Q6P1M0)
inactive: [1] 0.106 | [2] -0.006 | [3] 0.054 | [4] -0.002 | [5] 0.121

SSB (UniProt P05455)
Sequence of UniProt P05455 (P05455 whole entry, looked up): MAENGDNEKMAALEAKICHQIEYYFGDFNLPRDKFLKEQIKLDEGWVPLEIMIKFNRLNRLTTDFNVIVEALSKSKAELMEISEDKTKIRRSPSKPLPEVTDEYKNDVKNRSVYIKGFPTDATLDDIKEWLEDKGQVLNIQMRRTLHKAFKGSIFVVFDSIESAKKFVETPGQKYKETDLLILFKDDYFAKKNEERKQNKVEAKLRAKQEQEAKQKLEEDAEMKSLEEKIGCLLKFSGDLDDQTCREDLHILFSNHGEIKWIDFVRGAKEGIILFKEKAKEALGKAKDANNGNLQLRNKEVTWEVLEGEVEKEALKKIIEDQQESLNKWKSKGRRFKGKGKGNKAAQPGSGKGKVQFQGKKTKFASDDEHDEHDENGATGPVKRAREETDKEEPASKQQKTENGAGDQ
inactive: [1] -0.004 | [2] 0.015 | [3] -0.009 | [4] 0.012 | [5] 0.068

SORBS3 (UniProt O60504)
inactive: [1] 0.047 | [2] 0.081 | [3] -0.049 | [4] 0.028 | [5] 0.022
